Experimental data: PubChem BioAssay AID2401 (Southern Research Specialized Biocontainment Screening …, 2010)
In all, about 2,200 compounds went through this assay and about 530 (24%) were called active.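 Rule for the calls: active = inhibition above a set limit at one or more concentrations of the dose series; inactive = inhibition under that limit at every dose.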 Not all results are given here. Entries that show only a call come without a potency. Potency and affinity values are given separately.

Assay: nmpC-GFP reporter counter-screen in S. Typhimurium, dose response, counter-screen for PhoP regulon inhibitor project, Salmonella Typhimurium, GFP fluorescence (AID 2401);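 note: S. typhimurium with Mg-insensitive nmpC-GFP reporter grown at 10 µM Mg2+; drop in reporter fluorescence reflects general culture growth inhibition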
Details: 4 h; series mostly up to 150 µM

Row | Compound | outcome
1 | Cc1ccc(S(=O)(=O)N(CC(=O)N=Nc2c(O)[nH]c3ccccc23)c2ccc(C)c(C)c2)cc1 | inactive
2 | Cc1ccccc1C(=O)N(C)Cc1ccccc1 | inactive
3 | CCc1nc2cc(Cl)c(Cl)cc2[nH]1 | inactive
4 | O=C(Cn1nc(Cc2cccnc2)c2ccccc2c1=O)NCc1ccc2c(c1)OCO2 | inactive
5 | CCn1cc(C(=O)O)c(=O)c2cc(Br)ccc21 | inactive
6 | Cc1ccc(S(=O)(=O)c2cn(Cc3ccc(F)cc3)c3cc4c(cc3c2=O)OCO4)cc1 | inactive
7 | O=C(O)c1cc(NCc2ccc3c(c2)OCO3)ccc1N1CCOCC1 | inactive
8 | COc1ccc(OC)c(-c2cc(C(=O)Nc3c(C)nn(Cc4ccccc4)c3C)no2)c1 | inactive
9 | CCS(=O)(=O)Nc1cc(C(=O)OC)ccc1C(=O)OC | inactive
10 | Cn1nnnc1SCC(=O)NC1CCCCC1 | inactive
11 | COC(=O)c1ccc(NC(=S)Nc2ccc3ccccc3c2)cc1 | inactive
12 | Cc1nn2c(=O)cc(CSc3nc4ccccc4[nH]3)nc2s1 | inactive
13 | CCn1ncc(/C=C/C(=O)NCc2cn(C)nc2C)c1C | inactive
14 | COc1ccc(S(=O)(=O)N2CCN(Cc3ccccc3)CC2)cc1 | inactive
15 | CCN(CC)S(=O)(=O)c1ccc2[nH]cc(C(=O)NCCc3ccccc3)c(=O)c2c1 | inactive
16 | CN(c1ccccc1)S(=O)(=O)c1ccc(C(=O)Nc2nnc(-c3ccc(F)cc3)o2)cc1 | inactive
17 | Cc1ccc(C)c(NC(=O)C(Sc2nnc(-c3cccs3)o2)c2ccccc2)c1 (centres undefined) | inactive
18 | Oc1ccc(Br)cc1-c1nc2cnccn2c1NC1CCCCC1 | inactive
19 | O=C(Nc1ccccn1)NC1CCCCC1 | inactive
20 | COc1ccc(N2C(=O)C3CCCN3C2c2cccc(C)c2)cc1Cl (centres undefined) | inactive
21 | O=C(/C=C/c1ccco1)N/C(=C\c1ccccc1)C(=O)NCCc1nc2ccccc2[nH]1 | inactive
22 | CC(C(=O)NC1CCCc2ccccc21)N1CCN(Cc2ccc3c(c2)OCO3)CC1 (centres undefined) | inactive
23 | Cc1ccccc1Nc1nnc(SCC(=O)NC2CCCc3ccccc32)s1 (centres undefined) | inactive

Row | Compound | outcome
24 | Cc1ccc(CNc2oc(-c3cccs3)nc2C#N)cc1 | inactive
25 | CN(CC(=O)N1CCN(c2ccccn2)CC1)S(=O)(=O)c1ccc2ccccc2c1 | inactive
26 | COc1ccc(C2C(C#N)=C(N)OC3=C2C(=O)CCC3)cc1Cn1cc([N+](=O)[O-])cn1 (centres undefined) | inactive
27 | COc1ccc(Nc2nnc(SCc3cn4c(C)cccc4n3)s2)cc1 | inactive
28 | Cc1cc(N/N=C/c2cccc(Cl)c2)nc(NCc2ccccc2)n1 | inactive
29 | Clc1ccc(Nc2ccc(NCc3ccccc3)nn2)cc1 | inactive
30 | Cc1ccc(NC(=O)CSc2nnc(C3CCCCC3)n2N)cc1F | inactive
31 | CCOc1ccc2nc(COC(=O)c3ccco3)c(C(C)=O)[n+]([O-])c2c1 | inactive
32 | O=C(Nc1ccc(Br)cc1)c1ccc(F)c(S(=O)(=O)NCc2cccs2)c1 | inactive
33 | NCCCCCc1nnc(SCc2ccc(Cl)c(Cl)c2)o1 | inactive
34 | O=C(Cn1cc[n+](CC(=O)c2ccccc2)c1)c1ccccc1 | inactive
35 | CC(C)(C)c1n[nH]c(=S)n(/N=C/c2cccs2)c1=O | inactive
36 | N#CC1=C(N)SC(N)=C(C#N)C1c1ccc([N+](=O)[O-])cc1 | inactive
37 | Cc1cc(Oc2ccc(-c3nnc(-c4ccccc4)o3)cc2[N+](=O)[O-])ccc1Cl | inactive
38 | Cc1ccccc1OCCSCc1nc2ccccc2[nH]1 | inactive
39 | O=C(CCN1C(=O)c2ccccc2S1(=O)=O)Nc1ccc2c(c1)OCCO2 | inactive
40 | COc1ccc(OC)c(S(=O)(=O)N2c3cc(F)ccc3CCC2C)c1 (centres undefined) | inactive
41 | CC1(C)CC(=O)c2c(nc3ccccc3c2N)C1 | inactive
42 | O=C(NNc1c2ccccc2nc2ccccc12)c1cccc(O)c1 | inactive
43 | Nc1nnc(SCc2ccc(F)cc2Cl)s1 | inactive
44 | CNC(=O)CN(c1ccc(F)cc1)S(=O)(=O)c1cc(C)ccc1OC | inactive
45 | CN1CCCC(OC(=O)CCCC(=O)OC2CCCN(C)C2)C1 (centres undefined) | inactive
46 | Cc1ccc2[nH]c3c(=O)n(CCc4cnc[nH]4)cnc3c2c1 | inactive

Row | Compound | outcome
47 | Cc1ccc(C(=O)COC(=O)CNS(=O)(=O)c2ccccc2)cc1[N+](=O)[O-] | inactive
48 | CC(C)n1cc(C(=O)N2CCCC(N3CCN(c4ccc(F)cc4)CC3)C2)cn1 (centres undefined) | inactive
49 | CCn1cc(C(C)(C)C)c(C#N)c1NC(C)=O | inactive
50 | O=C(NC1CCCCC1)n1c(=O)oc2ccc(Cl)cc21 | inactive
51 | O=C(CCN1C(=O)C2C3C=CC(C3)C2C1=O)N1CCN(c2cccc(Cl)c2)CC1 (centres undefined) | inactive
52 | Cc1cccc(OCC(=O)N(Cc2cccs2)C2CCS(=O)(=O)C2)c1C (centres undefined) | inactive
53 | CC(C)Oc1cccc(C(=O)NC(=S)Nc2ccccc2)c1 | inactive
54 | CC(C)OC(=O)c1ccc(NC(=O)c2ccccc2)cc1 | inactive
55 | COc1ccc(Oc2coc3cc(OC(=O)c4cccs4)ccc3c2=O)cc1 | inactive
56 | COC(=O)c1ccc(NC(=O)c2ccc(N(C)S(C)(=O)=O)cc2)cc1 | inactive
57 | O=C(CCCCCNc1nc(=S)[nH]c2ccccc12)NCCc1c[nH]c2ccccc12 | inactive
58 | O=C(NNC(=O)c1ccccc1-n1cccc1)c1ccc(Cl)c(Cl)c1 | inactive
59 | Cc1ccccc1NC(=S)N(CCCN1CCOCC1)Cc1ccccn1 | inactive
60 | CCOc1ccc(CCNC(=O)c2cc3sc(Cl)cc3n2C)cc1OCC | inactive
61 | CCOc1ccc(/C=N/O)cc1 | inactive
62 | CCN1CCN(C(=O)c2ccc(COc3ccc(Cl)cc3)o2)CC1 | inactive
63 | COc1ccc(C)cc1C(=O)CCC(=O)Nc1ccccc1N1CCOCC1 | inactive
64 | C#CCOc1ccc(/C=N/O)cc1Cl | inactive
65 | COc1ccc(C(C(=O)NC2CCCC2)N(C(=O)c2ccoc2C)c2cc(C)cc(C)c2)cc1 (centres undefined) | inactive
66 | COc1ccc(NS(=O)(=O)c2cc(C)ccc2NC(=O)c2cc(C)oc2C)cc1 | inactive
67 | Cc1cc2oc(=O)cc(CSc3nc(N)cc(N)n3)c2cc1C | inactive
68 | O=C(CSc1nncs1)Nc1ccc2c(c1)OCCO2 | inactive
69 | CCOc1ccc(OCc2ccc(C(=O)N3CCc4ccccc4C3)o2)cc1 | inactive

Row | Compound | outcome
70 | Cc1cc(C(=O)NCc2cccs2)cs1 | inactive
71 | COc1ccc2[nH]c(S(=O)Cc3ncc(C)c(OC)c3C)nc2c1 (centres undefined) | inactive
72 | Cc1ccc(C(C)C)c(OCC(=O)Nn2c(=O)[nH]c3ccccc3c2=O)c1 | inactive
73 | O=C(NC1CC1)C1=NOC(CNc2ncc(C(F)(F)F)cc2Cl)C1 (centres undefined) | inactive
74 | O=C(Cc1n[nH]c(=O)c2ccccc12)OCC(=O)c1ccc2c(c1)OCCO2 | inactive
75 | c1ccc(Cc2nnc(-c3ccccc3)o2)cc1 | inactive
76 | Oc1ccccc1CN1CCCN(Cc2ccccc2O)C1 | inactive
77 | CC(C)Cc1oc(C(=O)O)cc1CN1CCOCC1 | inactive
78 | COc1ccc(NC(=O)CN2CCCCC2)c([N+](=O)[O-])c1 | inactive
79 | CC(C)(C)c1ccc(C(=O)NC(=S)NCc2cccnc2)cc1 | inactive
80 | O=C(Nc1nc2cc3c(cc2s1)OCO3)C1=COCCO1 | inactive
81 | CCOc1ccc(CSC(CC(=O)O)C(=O)O)cc1 (centres undefined) | inactive
82 | O=C(CSc1ncnc2ccccc12)Nc1cc(S(=O)(=O)N2CCCCC2)ccc1Cl | inactive
83 | Cc1ccc(CCNC(=O)C2CCN(S(=O)(=O)N3CCCC3)CC2)cc1 | inactive
84 | COc1ccc(CN2CCOCC2)cc1Br | inactive
85 | COc1ccc(C(=O)Oc2c(CN3CCOCC3)cc(Cl)c3cccnc23)cc1 | inactive
86 | N#Cc1ccc(COC(=O)c2ccc3c(=O)[nH]c(CN4CCOCC4)nc3c2)cc1 | inactive
87 | COc1ccc(CCNC(=O)c2ccc(CN3CCOCC3)cc2)cc1 | inactive
88 | COc1ccc(C2C(C(=O)c3cccs3)=C(O)C(=O)N2c2nnc(C)s2)cc1OC (centres undefined) | inactive
89 | CCC(CC)C(=O)Nc1cccc(C(=O)N2CCCC2)c1 | inactive
90 | c1ccn2c(CNc3ncnc4sccc34)nnc2c1 | inactive
91 | Cc1cc(C)c2cc(CN(Cc3cccnc3)C(=O)c3ccc(F)cc3)c(Cl)nc2c1 | inactive
92 | c1ccc(C2(CNc3ccccn3)CCCC2)cc1 | inactive

Row | Compound | outcome
93 | O=c1[nH]c(CSc2ncc(-c3ccc(F)cc3)n2Cc2ccco2)nc2ccccc12 | inactive
94 | CC(C)(C)C1CCC2(CC1)Nc1cccc3cccc(c13)N2 | inactive
95 | CCn1c2ccccc2c2cc(NC(=O)C(C)Oc3ccccc3)ccc21 (centres undefined) | inactive
96 | COc1cccc(N(C(=O)c2ccco2)c2nc(-c3sc(NC(=O)c4ccco4)nc3C)cs2)c1 | inactive
97 | Cc1ccc(Nc2nc(N)nc(CC#N)n2)cc1 | inactive
98 | C/C(CC(=O)Nc1ccc(Cl)c(C(F)(F)F)c1)=N\NC(=O)c1cccc(O)c1 | inactive
99 | CCCCCC(=O)Nc1ccc2ccccc2c1 | inactive
100 | CC1CC(C)CN(CCCNC(=O)C2CCC(=O)N2C2CCCC2)C1 (centres undefined) | inactive
101 | Cc1ccc(NC2CC(=O)N(Cc3ccccc3)C2=O)cc1 (centres undefined) | inactive
102 | Cc1ccc(-n2nc(-c3ccc(N)cc3)cc2N)cc1 | inactive
103 | CC(C)=CCN1CCN(Cc2ccoc2)CC1CCO (centres undefined) | inactive
104 | O=C(CCCN1Cc2ccccc2C1)c1ccc(F)cc1 | inactive
105 | CCOc1ccc(/C=C/C(=O)Nc2ccc(OC)cc2[N+](=O)[O-])cc1 | inactive
106 | O=C(CSc1nc2ccccc2[nH]1)Nc1ccc(F)c(F)c1 | inactive
107 | O=C(CNc1ccccc1)Nc1ccc(F)cc1 | inactive
108 | COc1ccc(NC(=O)ON=C2c3ccccc3-c3ccccc32)cc1 | inactive
109 | Cc1ccc(-c2cc(-c3ccc(Cl)cc3)c(C#N)c(N)n2)o1 | inactive
110 | O=C1CCc2cc(S(=O)(=O)N3CCN(c4cccc(Cl)c4)CC3)ccc2N1 | inactive
111 | CCNC(=S)NNC(=O)c1ccc(OC(F)F)cc1 | inactive
112 | Cc1ccc(NC(NC(=O)c2ccccn2)C(Cl)(Cl)Cl)cc1 (centres undefined) | inactive
113 | S=C(Nc1ccc(Cl)c(Cl)c1)N1CCOCC1 | inactive
114 | COC(=O)CCC(=O)Nc1ccc(Cl)c(Cl)c1 | inactive
